Test results: PubChem BioAssay AID2283176 (EPA ToxCast)
Records with an inconclusive call do not appear. Active and inactive are the calls of the source. Rule for the calls: active = hit-call score of the fitted dose curve at least 0.9, where 1 is the maximum; inconclusive = response in the unintended direction; inactive = score below 0.9.

The compounds below were run against human MAP Kinase-Activated Protein Kinase 5 (MAPKAPK5), MAPKAPK5 (gene 8550) (UniProt Q8IW41) (assay: NVS_ENZ_hMAPKAPK5: NovaScreen (NVS) Enzymatic Assay for human MAP Kinase-Activated Protein Kinase 5 (MAPKAPK5)).
Chain of human MAP Kinase-Activated Protein Kinase 5 (MAPKAPK5), MAPKAPK5 (gene 8550) (Q8IW41 whole entry, looked up): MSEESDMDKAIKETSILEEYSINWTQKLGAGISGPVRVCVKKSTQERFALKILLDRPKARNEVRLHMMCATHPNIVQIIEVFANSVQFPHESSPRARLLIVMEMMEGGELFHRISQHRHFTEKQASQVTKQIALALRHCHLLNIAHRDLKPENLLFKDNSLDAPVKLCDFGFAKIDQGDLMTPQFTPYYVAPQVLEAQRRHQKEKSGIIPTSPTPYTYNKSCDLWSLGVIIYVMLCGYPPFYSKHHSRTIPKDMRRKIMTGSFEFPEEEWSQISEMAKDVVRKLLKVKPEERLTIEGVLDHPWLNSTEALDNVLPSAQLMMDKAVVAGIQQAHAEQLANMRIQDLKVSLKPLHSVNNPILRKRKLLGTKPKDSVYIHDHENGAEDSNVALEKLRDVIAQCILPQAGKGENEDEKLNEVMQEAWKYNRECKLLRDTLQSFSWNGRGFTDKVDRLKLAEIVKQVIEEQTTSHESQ
Description: NVS_ENZ_hMAPKAPK5 is a biochemical, single-readout assay that uses extracted gene-proteins in a cell-free assay. Measurements were taken 1 hour after chemical dosing in a 384-well plate.NVS_ENZ_hMAPKAPK5 is one of one assay component(s) measured or calculated from the NVS_ENZ_hMAPKAPK5 assay. It is designed to make measurements of enzyme activity, a form of enzyme reporter, as detected with fluorescence intensity signals by Fluorescence and electrophoretic mobility shift technology.Data from the assay component NVS_ENZ_hMAPKAPK5 was analyzed into 1 assay endpoint. This assay endpoint, NVS_ENZ_hMAPKAPK5, was analyzed in the positive analysis fitting direction relative to DMSO as the negative control and baseline of activity. Using a type of enzyme reporter, loss-of-signal activity can be used to understand changes in the enzymatic activity as they relate to the gene MAPKAPK5. Furthermore, this assay endpoint can be referred to as a primary readout, because this assay […]. To generalize the intended target to other relatable targets, this assay endpoint is annotated to the kinase intended target family, where the subfamily is serine/threonine kinase.
Binding assays used specific radioligands (tritiated, iodinated) with non-radioactive competitive displacement ligands in agonist or antagonist protocols (as indicated) and various reference compounds and inhibitors to titrate specific binding to receptors and transporters. Most enzyme assays (CYPs, kinases, phosphatases, proteases, HDACs) used recombinant protein and specific substrates (fluorescence mostly, some colorimetric and radioactive) and inhibitors, followed by a biochemical separation of substrate and product. All assays for the biochemical HTS were initially run in duplicate at a single concentration (10 uM for CYP450 assays and 25 uM for all others). Assay-chemical combinations meeting a pre-defined threshold (e.g., 30% inhibition and other criteria defined below) were then run in singleton concentration-response format with maximum concentration of 20 uM for CYPs and 50 uM for all others. Each assay was run with positive and negative controls, and concurrent controls on every plate. The follow-up (secondary) screen tested active chemical-pairs in concentration series, as well as a few additional assays not tested in the primary screen, some selected negative inactives, and several cases re-run in the concentration series for confirmatory purposes.

| SMILES | outcome | AC50 |
| --- | --- | --- |
| CCCC(=NOCC)C1=C(O)CC(CC(C)SCC)CC1=O (stereo not drawn) | inactive |  |
| CN(C)[C@@H]1C(=O)C(C(N)=O)=C(O)[C@@]2(O)C(=O)C3=C(O)c4c(O)cccc4[C@@](C)(O)[C@H]3[C@H](O)[C@@H]12 |  | 24.2 µM (active) |
| CNC(=S)S | inactive |  |
| O=S(=O)(O)C(F)(F)C(F)(F)C(F)(F)C(F)(F)C(F)(F)C(F)(F)C(F)(F)C(F)(F)F |  | 44.1 µM (active) |
| O=C(O)C(F)(F)C(F)(F)C(F)(F)C(F)(F)C(F)(F)C(F)(F)C(F)(F)F | inactive |  |
| C=C(C)CN(CC)c1c([N+](=O)[O-])cc(C(F)(F)F)cc1[N+](=O)[O-] | inactive |  |
| N#Cc1c(Cl)c(Cl)c(Cl)c(C#N)c1Cl | inactive |  |
| S=C1NCCN1 | inactive |  |
